# The campaign covered roughly 1,100 compounds. About 390 (35%) were called active. Not shown: some 30% with an inconclusive outcome. The list shows a part of the results. Values without a mark were called inactive. The call rests on the fitted dose curve; in most records, active means well fitted inhibition curve with a large enough effect; inconclusive means small, poorly fitted or top-dose-only effect; inactive means flat fitted curve, though single readings scatter.
# Biological target: Luciferin 4-monooxygenase (Photinus pyralis) (UniProt P08659)
# Test: qHTS of Nrf2 Activators: Hit Validation in Secondary FLuc Assay; further: nearly all actives have a fitted effect of over 65% in size
# Conditions: firefly luciferase inhibition counter-screen, luminescence; series mostly up to 57.5 µM; activity, negative = inhibition: at the top concentration
# From the text: Many diseases have some form of oxidative stress injury and ties to inflammation, causing a host of problems for the patient. The antioxidant response element (ARE) plays an important role in alleviating the harmful effects of oxidative stress. The antioxidant response element (ARE) is a transcriptional regulatory element involved in the activation of genes coding for a number of antioxidant proteins and detoxifying enzymes. These enzymes work in concert to protect tissues from oxidative insults and chemical toxicities in human hepatocytes and immune cells. The protective effects of ARE activation are primarily triggered through Nrf2 (NF-E2-related factor) binding to and activating AREs. It is known that Nrf2 controls the production of over 250 antioxidant and detoxification proteins (Hu et al., 2006), thereby protecting tissues by increasing cellular antioxidant content and suppressing inflammatory signaling pathways. The transcription factor Nrf2 is a central link between oxidative chemicals, such as phenolic antioxidants and electrophilic compounds, and the activation of ARE. Nrf2 levels are constitutively low as a consequence of its interaction with Keap1, which targets its degradation (Zipper and Mulcahy, 2002). Electrophiles react with key cysteine residues in Keap1, releasing Nrf2 and allowing its translocation to the nucleus. Once within the nucleus, Nrf2 complexes with coactivators such as p300, and binds to the AREs to induce gene transcription of cytoprotective enzymes, resulting in the prevention of toxicity. Activation of Nrf2 protects tissues by increasing cellular antioxidant content and suppressing inflammatory signaling pathways. Identifying novel and potent Nrf2 activators by using the AREc32 cell line to detect ARE activation by small molecules will lead to the identification and development of probes to study protective pathways in multiple tissues. These specific probes are essential to study the ARE pathway, and eventually to determine whether this pathway does activate genes that could protect against a host of diseases, including cardiovascular diseases, obesity, diabetes, Alzheimer's, and Parkinson's disease.
# This project's aim is to identify novel and potent Nrf2 activators by using the AREc32 cell line to detect ARE activation by small molecules, which will lead to the identification and development of probes to study the ARE pathway. In this counter assay, we aim to identify false positive as identified from this primary assay using an FLuc assay with an inhibiting read-out.
# NIH Chemical Genomics Center [NCGC]
# NIH Molecular Libraries Probe Centers Network [MLPCN]
# Assay Submitter (PI): Curtis Klaassen, University of Kansas Medical Center
# Assess whether an activator in the primary assay potentially causes such activation by inhibitor-induced stabilization of the firefly luciferase reporter enzyme by determining whether it inhibits firefly luciferase in the presence of Km concentrations of its substrates (ATP and D-luciferin).
# On the % scale 0 is the no-effect control and ±100 the full control effect; potency means the concentration at half of the fitted maximal effect.
SMILES,"activity, negative = inhibition",Potency
COC(=O)c1sccc1NC(=O)c1ccccc1,-5%,
Cn1c(=O)oc2cc(NC(=O)CCl)ccc21,6.28%,
S=c1[nH]nc(-c2ccco2)n1/N=C/c1ccccc1,-27.4%,
COC(=O)c1cc2nc(-c3ccccc3)cc(C(F)(F)F)n2n1,0.282%,
CN1C2CCC1/C(=C\c1ccccc1)C(=O)/C2=C\c1ccccc1,-3.98%,
Cc1sc(NC(=S)NC(=O)c2ccco2)c(C(N)=O)c1C,,1.2 µM (active)
CC1Sc2n(c3ccccc3[n+]2C)N=C1c1ccccc1 (stereo unspecified),-0.681%,
Cc1ccc(N=C/C(C(=O)C(F)(F)F)=C(\O)c2ccco2)cc1Cl,,3.01 µM (active)
COc1ccc(S(=O)(=O)N2CCN(C(=O)c3ccc([N+](=O)[O-])o3)CC2)cc1,8.39%,
N/C(=N\OC(=O)c1ccco1)c1cccc(Br)c1,,2.39 µM (active)
COC(=O)c1ccccc1NC(=O)/C=C/c1ccco1,,8.49 µM (active)
C=C(NC(=O)C(=C)NC(=O)c1csc(C2=NC3c4csc(n4)C4NC(=O)c5csc(n5)C(C(C)(O)C(C)O)NC(=O)C5CSC(=N5)/C(=C/C)NC(=O)C(C(C)O)NC(=O)c5csc(n5)C3(CC2)NC(=O)C(C)NC(=O)C(=C)NC(=O)C(=C)NC(=O)C(C(C)C)NC2C=Cc3c(C(C)O)cc(nc3C2O)C(=O)OC4C)n1)C(N)=O (stereo unspecified),,7.57 µM (active)
COc1ccc([N+](=O)[O-])cc1C1NN=C(c2ccccc2O)S1 (stereo unspecified),,8.49 µM (active)
Brc1ccc(-c2nnc(-c3cccnc3)c3conc23)cc1,-20.3%,
Cn1c(/C=C/c2cccc(Br)c2)nc2ccccc2c1=O,,10.7 µM (active)
Cc1ccc(C(=O)Nc2nc(-c3ccco3)c(-c3ccco3)s2)o1,,7.57 µM (active)
CC(/C=C(\NC(=O)c1ccccc1)C(=O)N=Nc1c(O)[nH]c2ccc(C)cc12)=C\c1ccccc1,-11.7%,
Cc1nnc2n1N=CC=C(c1ccccc1)S2,-5.49%,
Cc1cc(C)n(S(=O)(=O)/C=C/c2ccccc2)n1,2.85%,

SMILES,"activity, negative = inhibition",Potency
CCc1ccc(/C=C/c2c([N+](=O)[O-])c(=O)n(C)c(=O)n2C)cc1,-27.8%,
COc1nc(-c2ccccc2)cc(-c2ccccc2)n1,-16.4%,
O=C(Nc1c(O)c2ccccc2[nH]c1=O)c1ccco1,-21.5%,
CCOc1ccccc1NC(=O)C1COc2ccccc2O1 (stereo unspecified),-24%,
C/C(=N\NC(=O)COc1ccccc1[N+](=O)[O-])c1cccs1,,9.53 µM (active)
Cc1ccc(NC(=O)/C=C/c2ccc([N+](=O)[O-])s2)cc1,-2.01%,
Nc1ccc(S(=O)(=O)Nc2nccc(/C=C/c3cccc(Br)c3)n2)cc1,-23.3%,
[O-][n+]1onc2c3ccnnc3ccc21,-2.23%,
COc1ccc2oc3ccccc3c(=O)c2c1,,8.49 µM (active)
Cc1cccc(-c2nnc(-c3cccc4ccccc34)o2)c1,,0.675 µM (active)
Cn1c(SCC(=O)N/N=C/C=C\c2ccccc2[N+](=O)[O-])nc2ccccc21,-28.9%,
Cc1ccnc(SCC(=O)c2ccc(Br)cc2)c1C#N,,6.01 µM (active)
COC(=O)CSc1nc2ccccn2c(=O)c1C=O,6.66%,
COc1ccc(-c2cc3ccccc3oc2=O)cc1NC(=O)c1ccc([N+](=O)[O-])o1,-25.2%,
COCCn1c(=NC(=O)c2cc(Cl)sc2Cl)sc2cc(S(N)(=O)=O)ccc21,,15.1 µM (active)
Cc1cccc2cc3c(nc12)-c1ccccc1C3=O,,10.7 µM (active)
Cn1c(/C(C#N)=C(\O)c2cc(Cl)sc2Cl)nc2ccccc21,-24.2%,
O=C1NC(=Nc2ccccc2)S/C1=C\C=C\c1ccco1,,6.01 µM (active)
c1ccc2nc3c(ccc4ccccc43)cc2c1,,1.35 µM (active)

SMILES,"activity, negative = inhibition",Potency
Cc1cccc2nc3c(nc12)-c1ccccc1C3=O,-28.5%,
COc1ccc(OC)c2sc(NC(=O)CCS(=O)(=O)c3ccccc3)nc12,-25.5%,
O=C(/C=C/c1cccs1)c1ccco1,,9.53 µM (active)
N#Cc1c(-c2ccccc2)cc(-c2ccccc2)[nH]c1=O,1.09%,
O=C(/C=C/c1ccco1)Nc1ccc2nn(-c3ccccc3)nc2c1,,9.53 µM (active)
O=c1oc(CCO)cc2ccc(C#Cc3ccsc3)cc12,,2.69 µM (active)
Cc1ccc(NC(=O)c2ccc([N+](=O)[O-])s2)cc1S(=O)(=O)N1CCOCC1,-3.39%,
Cc1cc(C)c(C#N)c(OCC(=O)c2ccccc2)n1,4.68%,
FC(F)(F)c1nnc2c(Sc3ccccn3)nc3ccccc3n12,-5.64%,
Cc1[nH]c2ccccc2c1N=Nc1ccccc1F,,19 µM (active)
CC(/C=C/c1ccco1)=N\NC(=O)CNc1ccc2ccccc2c1,,15.1 µM (active)
CSc1nc(Oc2ccc3ccccc3c2)c2sccc2n1,-2.81%,
O=C(Nc1nnc(-c2cccs2)s1)c1cccc(F)c1,,2.39 µM (active)
O=C(CSc1nnc(-c2cccnc2)o1)c1cc2ccccc2oc1=O,-5.35%,
CCn1c(/C=C/c2ccccc2)nc2ccccc2c1=O,-25.2%,
S=c1[nH]nc(COc2ccccc2)n1/N=C/C(Cl)=C/c1ccccc1,,19 µM (active)
COc1ccc(O)c(-c2cc(-c3ccc(F)cc3)n[nH]2)c1,,4.78 µM (active)
Cc1cc(C)c(-n2c(SCCS(=O)(=O)c3ccc(F)cc3)n[nH]c2=O)c(C)c1,3.41%,
